# Most compounds without a hit are left out; they make up all but 5.7% or so of the library.
# MPTP inh – blocks calcium-induced mitochondrial swelling | isolated mouse mitochondria, Ca2+ swelling absorbance, 30 min | AID 602449 | inhibition, % at 10 µM | 360,000 tested, 1.4% active;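 active = inhibition of 50% or more, scaled per plate between neutral and stimulator controls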;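 note: 0% = DMSO wells given calcium and 100% = 1 mM EGTA wells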
# Myeloid diff MLP – promotes myeloid progenitor differentiation; ER-HoxA9 myeloid progenitors, lysozyme-GFP differentiation, flow cytometry; 360,000 tested, 1% active; AID 624256; calls only at 10 µM;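 active = normalized GFP-positive differentiation at or above the plate's own cutoff, the solvent-only control mean plus 3 SD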;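 note: cells exposed to compound for four days before flow analysis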
# FAS-TE inh – inhibitors of human fatty acid synthase thioesterase domain; P49327; recombinant FAS-TE, OMFH fluorogenic substrate, fluorescence endpoint; inhibition, % at 15 µM; 360,000 tested, 0.67% active; AID 602261;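 active = compounds whose normalised, plate-corrected inhibition of enzyme fluorescence in the single-dose primary screen is 50% or more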;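 note: 0% = DMSO with enzyme and 100% = substrate without enzyme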
# NR3A LBD binder – modulators (binders) of human NR3A ligand-binding domain | NR3A LBD differential scanning fluorimetry, Tm shift; 0% = protein alone, 100% = glycine-bound protein | Tm shift relative to glycine control, % at 25 µM | 340,000 tested, 2.5% active | AID 1259313;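 active = melting temperature shift of at least 10% of the positive control shift, at one fixed dose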
# rCAG binder – r(CAG) repeat RNA binding | AID 651821 | inhibition, % at 3 µM | 370,000 tested, 1.3% active | TO-PRO-1 dye displacement fluorescence;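 active = inhibition above the plate cutoff, the mean of all test compounds on that plate plus 3 SD, cut at about 35% in these data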;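 note: 0% = DMSO alone and 100% = 100 µM mitoxantrone as full dye displacement; higher means more dye released from RNA so lower well fluorescence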
# Rh123 counter – mitochondrial membrane potential, counter-screen | 5,000 tested, 78% active | isolated mitochondria, Rhodamine 123 fluorescence | inhibition, % at 10 µM | AID 624504 | shares compounds with MPTP inh; in the data active = inhibition above about 22%;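 note: 0% = DMSO vehicle and 100% = positive control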
# MPTP abs DR – MPTP inhibition, dose response swelling confirmation. shares compounds with MPTP inh. isolated mitochondria swelling, absorbance. IC50, µM. 780 tested, 58% active. AID 651561; in the data active = IC50 below about 20 µM
# MPTP cs DR – active in counter-screen for permeability transition pore inhibitors. shares compounds with MPTP inh. isolated mitochondria counterscreen, fluorescence read-out. IC50, µM. 780 tested, 49% active; in the data active = IC50 below about 80 µM
# Numbers without * were called inactive; i = inactive; ? = inconclusive; · = no result given; + = active, no number.
SMILES,MPTP inh,Myeloid diff MLP,FAS-TE inh,NR3A LBD binder,rCAG binder,Rh123 counter,others
CC(C)c1ccc(NC(=S)Nc2ccc(OC(F)(F)F)cc2)cc1,90*,i,5,-8,0,90*,
O=C(Nc1cc(-c2ccccc2)nn1C1CCCCC1)c1ccc(Cl)cc1,64*,i,29,-2,11,97*,
O=C1NC(=S)S/C1=C\c1cc(Cl)ccc1Cl,98*,i,50,2,34,84*,
COc1ccc(N=Nc2cc(OC)c(N)cc2OC)cc1,2,i,0,0,6,·,
CCC(C)c1ccc(C(C)NC(=S)NC2CCCCC2)cc1 (centres undefined),59*,?,17,0,-8,103*,
O=C(Nc1ccc(Cl)cc1)Nc1ccc2c(c1)N1CCN=C1S2,93*,+,-153,14*,24,77*,
Cc1ccc2cc(CN(CCc3ccccc3)C(=S)NCCCN(C)C)c(=O)[nH]c2c1,0,i,-3,0,7,·,
COc1cc(OC)cc(OC(=O)C2CCN(C(=O)c3ccc(Cl)cc3)CC2)c1,-2,i,14,0,0,·,
NC(=NCCc1ccccc1)NC(=O)c1cc(Cl)ccc1O,56*,i,25,-4,13,74*,
Cc1oc(C(C)(C)C)cc1C(=O)NCc1ccc2c(c1)OCO2,63*,i,12,1,-8,28*,
O=C1N2Cc3ccccc3C2CS(=O)(=O)N1C1CCCC1 (centres undefined),·,·,·,·,2,·,
CC(C)(C)c1ccccc1OCCCCCNCCO,90*,i,-7,2,6,-15,MPTP abs DR=7.9*;MPTP cs DR=>80
COc1ccc(CNC(=O)Cc2nn(C)c(=O)c3ccccc23)cc1,61*,i,-16,11*,0,51*,
O=C(CSc1nnc(-c2ccccc2)n1-c1ccccc1)NN=C/C=C\c1ccccc1[N+](=O)[O-],·,·,·,·,5,·,
CCOc1ccc(/C=N/n2c(SC)nnc2-c2ccccc2)cc1OCC,0,i,1,-2,0,·,
CCC(C(=O)Nc1ccc(OC)c(Cl)c1)c1ccccc1 (centres undefined),2,i,14,-7,4,·,
CCC(=O)Nc1ccc(C(=O)NNC(=O)C(c2ccccc2)c2ccccc2)cc1,0,i,-12,-2,4,·,
COC(=O)c1ccc(COc2ccc(C)cc2[N+](=O)[O-])o1,2,i,10,-1,1,·,
Cc1[nH]c2ccc(C(=O)O)cc2c1C,-2,i,-10,0,-2,·,
O=C(Nc1cccnc1)Nc1ccc(Br)cc1Cl,58*,i,3,-7,6,80*,
Nc1nc(Cl)cc(N2CCC(c3cc(-c4ccc(Cl)cc4Cl)n[nH]3)CC2)n1,64*,i,21,13*,7,63*,
COn1cnnc1-c1ccccc1,1,i,-11,0,5,·,
CN1CCN(c2ccc(-c3cccc(NC(=O)COc4ccc(Cl)cc4Cl)c3)nn2)CC1,74*,i,-5,·,2,-16,MPTP abs DR=19*;MPTP cs DR=>80
Cc1ccc(CCS(=O)(=O)c2ccc(C(C)(C)C)cc2)cn1,19,i,-2,-2,-8,·,
CN1CCCCC(NC(=O)c2cccc(F)c2)C1=O (centres undefined),·,·,·,·,1,·,
CCOc1cc(S(=O)(=O)NCc2ccncc2)ccc1Cl,100*,i,-2,0,3,101*,
O=C(COc1ccc(C(=O)c2ccccc2)cc1)NC1CCCCCC1,53*,i,18,1,-7,31*,

# Bioassay records: PubChem BioAssay, several laboratories
